A selection: hits, their analogues and other compounds. The true share with any hit is near 4%.
Bead autofluor = compound fluorescence in toxin protease inhibitor counterscreen | compound autofluorescence counterscreen, microsphere flow cytometry; hits give high values | fluorescence intensity (test concentration not listed) | hit rate 3.1% among 360,000 | AID 624483; in the data active = fluorescence intensity above about 16000; inconclusive = no clear call, values can overlap the other calls
MazEF act = activators of E. coli MazEF toxin-antitoxin RNase, primary screen, biochemical, fluorescence, uHTS. FAM/BHQ RNA-DNA oligo cleavage fluorescence, 5 h. AID 504720, 2011. activation, % at 20 µM. hit rate 0.32% among 350,000. Endoribonuclease toxin MazF (Escherichia coli (strain K12)), P0AE70; in the data active = activation above about 50%
Anthrax LF prot = Bacillus anthracis LF protease inhibitors, primary screen, biochemical, multiplex microsphere, MLPCN library; Lethal factor (Bacillus anthracis), P15917; multiplex microsphere protease cleavage assay; inhibition, % at 10 µM; hit rate 0.12% among 360,000; also: plate controls were buffer without enzyme for full effect and enzyme alone for no effect
Target sequence (P15917 whole entry, looked up): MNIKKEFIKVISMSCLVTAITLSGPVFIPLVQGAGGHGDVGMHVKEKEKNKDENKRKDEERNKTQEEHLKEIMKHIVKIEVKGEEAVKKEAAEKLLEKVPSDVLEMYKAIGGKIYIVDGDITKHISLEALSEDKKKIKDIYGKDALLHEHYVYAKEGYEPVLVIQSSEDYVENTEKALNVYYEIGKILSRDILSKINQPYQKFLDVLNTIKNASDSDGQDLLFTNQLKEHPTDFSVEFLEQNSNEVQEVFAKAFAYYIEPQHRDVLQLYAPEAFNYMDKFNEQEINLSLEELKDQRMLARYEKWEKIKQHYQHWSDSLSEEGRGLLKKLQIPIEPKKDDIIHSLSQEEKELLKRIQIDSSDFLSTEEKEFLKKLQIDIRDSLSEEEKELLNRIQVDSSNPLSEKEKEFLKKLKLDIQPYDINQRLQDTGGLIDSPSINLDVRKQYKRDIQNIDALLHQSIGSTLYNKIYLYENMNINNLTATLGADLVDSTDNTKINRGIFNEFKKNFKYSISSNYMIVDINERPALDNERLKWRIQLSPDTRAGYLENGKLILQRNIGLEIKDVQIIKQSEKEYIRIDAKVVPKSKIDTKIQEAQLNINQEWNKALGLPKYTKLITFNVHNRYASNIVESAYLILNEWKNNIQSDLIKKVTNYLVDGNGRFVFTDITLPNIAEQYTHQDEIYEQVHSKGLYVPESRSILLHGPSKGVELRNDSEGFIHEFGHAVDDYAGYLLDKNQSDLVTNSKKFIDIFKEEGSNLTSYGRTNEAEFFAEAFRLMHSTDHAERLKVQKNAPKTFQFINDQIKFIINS
BoNT F protease = BoNT/F light chain protease inhibitors, primary screen, biochemical, flow cytometry, MLPCN library | Multiplex microsphere protease cleavage assay | inhibition, % at 10 µM | hit rate 0.22% among 360,000; in the data active = inhibition above about 35%, passing the limit was not always enough; inconclusive = no clear call, values can overlap the other calls; also: plate controls were buffer without enzyme for full effect and enzyme alone for no effect
BoNT A protease = BoNT/A light chain protease inhibitors, primary screen, biochemical, flow cytometry, MLPCN library | Botulinum neurotoxin type A light chain protease (Clostridium botulinum A str. ATCC 3502) | multiplex microsphere protease substrate cleavage | inhibition, % at 10 µM | hit rate 0.17% among 360,000; also: plate controls were buffer without enzyme for full effect and enzyme alone for no effect
DUSP3 inh = VHR1 phosphatase inhibitors, primary screen, biochemical, absorbance, uHTS. Dual specificity protein phosphatase 3 (Homo sapiens), P51452. recombinant VHR phosphatase, pNPP absorbance. inhibition, % at 13.3 µM. hit rate 0.52% among 290,000. AID 1654, 2009; in the data active = inhibition above about 50%
Numbers without * were called inactive; ? = inconclusive; / = not tested or not shown. Rule as the data show it, unless noted: active = inhibition above about 30%; inconclusive = no clear call, values can overlap the other calls; inactive = below that.

SMILES	Bead autofluor	MazEF act	Anthrax LF prot	BoNT F protease	BoNT A protease	DUSP3 inh
CCCCCCCCN1C(=O)[C@H](CC(=O)NCC2CCCCC2)C[C@@]2(C(=O)OC)CCCCC=C12	5102	/	-7.2	-6.1	0.2	/
O=C(Nc1ccc(Cl)cc1C(=O)NCc1cccnc1)c1ccco1	23145*	1.2	-3.9	1.5	?	10.0
COC(CNC(=O)c1ccc(CS(=O)(=O)c2ccc(C)cc2)o1)OC	3621	-9.5	-5.0	-8.0	-4.5	37.7
CC(C)CCn1c(CN2CCN(Cc3ccccc3)CC2)nc2c1c(=O)n(C)c(=O)n2C	20587*	0.4	2.9	-1.2	?	-6.5
O=C(OCn1ncc(Cl)c(Cl)c1=O)c1cccc(C(F)(F)F)c1	22357*	-1.8	-1.7	1.0	1.1	4.1
COc1ccc(OC)c(NC=C2C(=O)OC(C)(C)OC2=O)c1	2896	-2.2	0.0	1.5	0.1	31.6
CCOc1ccccc1NC(=O)CSc1nnc(-c2ccco2)n1Cc1ccco1	21394*	-0.8	-12.0	2.5	2.5	14.7
COC(C(=O)Nc1ccnn1C1CCN(C(=O)c2ccc(C)cc2)CC1)c1ccccc1 (stereo not given)	5035	2.1	-4.6	0.1	-0.3	51.3*
CCOC(=O)N1CCC(N(CCN(C)C)C(=S)Nc2cc(Cl)cc(Cl)c2)CC1	4263	0.5	1.9	-3.4	-0.5	4.0
O=C(Cn1nc(C(F)F)cc1C1CC1)N1CCCC1	5722	5.9	-0.4	4.6	-0.4	59.1*
C=CCOc1c(CNc2ccc(C(=O)O)cc2)cccc1OCC	19846*	-2.0	-0.2	9.2	?	9.6
Cc1ccc(C)c(Nc2nc3c(S(=O)(=O)c4ccccc4)nnn3c3ccccc23)c1	2021	135.3*	1.3	0.4	-0.3	2.6
Cc1cc(Nc2c(C)n(C)n(-c3ccccc3)c2=O)n2c(nc3ccccc32)c1C#N	9784	17.0	3.1	9.5	0.3	17.1
CCN(CC)S(=O)(=O)c1ccc(C(=O)NCc2cccs2)cc1	21571*	-13.5	1.5	-0.7	0.7	7.2
CCOC(=O)c1[nH]c2ccccc2c1NC(=O)c1ccc(S(=O)(=O)N(C)C)cc1	6050	5.1	-3.2	0.4	0.3	0.2
COc1cccc(-c2[nH]nc3c2C(c2ccoc2)C(C#N)=C(N)O3)c1 (stereo not given)	21204*	0.5	0.5	1.8	?	19.9
Cc1cc(NC(=O)CSc2ccc3nnc(-c4ccccc4)n3n2)no1	10524	4.1	-22.2	6.9	1.0	-19.8
CCCc1nnc(NC(=O)CCC(=O)N2CCN(Cc3ccc(C)cc3C)CC2)s1	5633	8.9	-1.2	-7.4	0.5	-2.2
O=[N+]([O-])c1cccc(CSC2=NCCN2S(=O)(=O)c2ccccc2)c1	5326	4.4	-2.0	-1.1	2.7	32.2
O=C(Nc1nnc(C(F)(F)F)s1)c1cccnc1	11499	-1.6	1.6	0.6	0.6	4.4
Cc1ccc(CNn2cnnc2SCc2ccc(F)cc2)cc1	22609*	-0.7	-2.9	-0.7	-0.2	8.8
Cc1ccc(S(=O)(=O)NCC(=O)OCC(=O)N2CC(=O)Nc3ccccc32)cc1	3544	1.5	-9.3	1.4	0.1	/
COc1cccc(OCCCN2CCN(S(=O)(=O)c3ccc(NC(C)=O)cc3)CC2)c1	20823*	-5.9	-2.8	-1.7	?	38.8
O=C(/C(=C/O)N=Nc1ccccc1)c1cccs1	4030	-0.1	-5.4	-0.7	-1.1	24.4
Cc1ccc2nsnc2c1S(=O)(=O)N1CCOCC1	22875*	-1.9	-4.4	-3.2	-2.4	-8.1
SMILES	Bead autofluor	MazEF act	Anthrax LF prot	BoNT F protease	BoNT A protease	DUSP3 inh
CCOc1ccc(CN(C)C(=O)CCl)cc1	4225	-1.0	-2.2	1.7	-1.1	6.0
Cc1cnc(NC(=O)CSc2nnc(Cc3ccccc3)o2)s1	13021	-2.4	-12.5	14.2	?	-4.9
Cn1c(=O)c2c(O)cc(=O)n(-c3ccccc3)c2n(C)c1=O	2878	-8.7	1.3	15.9	0.9	50.6*
C=CCn1c(SCCOc2ccc(OC)cc2)nnc1C(C)NC(=O)c1ccc(OC)cc1 (stereo not given)	8159	4.3	-2.9	-9.0	-0.3	7.6
Cc1ccc(S(=O)(=O)c2cc3c(=O)n4cccc(C)c4nc3n(C3CCCCC3)c2=N)cc1	3949	52.5*	-6.7	-18.9	-1.3	1.8
Clc1ccccc1-c1ccc(/C=N/n2cnnc2)o1	16641*	3.9	-4.1	0.4	0.3	28.0
CCOC(=O)C1=C(c2ccccc2)N=c2s/c(=C\c3ccc(O)cc3)c(=O)n2C1c1cccs1 (stereo not given)	10458	-25.8	21.0	5.1	15.2	10.4
Cc1cccc(NC(=O)N2CCC(c3nc4ccccc4o3)CC2)c1	9964	-7.8	-6.1	-1.7	0.0	17.7
O=S(=O)(NCC1CCCO1)c1ccc(Oc2ccccc2)cc1 (stereo not given)	21154*	-6.3	-2.7	-2.2	-2.1	2.6
CCOc1cc(NC(=S)NCCCN2CCOCC2)c(OCC)cc1NC(=O)C(C)C	2166	-0.5	-0.1	-7.0	-0.7	7.4
CCNC(=O)CN(CCc1ccccc1)S(=O)(=O)c1ccc(OC)cc1	16480*	2.5	-2.6	2.9	0.4	6.4
COc1ccc(OCCSc2nnc(CCNC(=O)c3ccc(Cl)c(Cl)c3)n2C)cc1	20984*	-8.0	-11.2	0.8	2.6	9.6
CCOCC(=O)Nc1cc(-c2cn3cccnc3n2)ccc1C	22267*	3.0	-1.9	-5.8	?	3.6
CCn1c(C)c(C(C)=O)c(N2CCN(C(c3ccccc3)c3ccccc3)CC2)nc1=S	4010	10.2	0.5	-4.3	6.0	31.9
CCOC(=O)CSc1nnc(CNC(=O)c2ccc(OC)cc2OC)n1-c1ccc(OC)cc1	21152*	1.5	1.1	-0.1	-1.3	11.3
O=C(N/C(=C/c1ccco1)C(=O)N1CCOCC1)c1ccc([N+](=O)[O-])cc1	5579	-3.9	-0.5	-10.0	-1.7	12.6
COC(=O)c1cccc(S(=O)(=O)N2CCC(NC(=O)Nc3cccc(F)c3)CC2)c1	17460*	1.0	-2.5	-7.5	-2.5	39.8
CCCCn1nnnc1NCc1ccc(C)cc1	4277	5.9	-4.7	-36.6	1.0	19.3
